Measured values taken from PubChem BioAssay (Tox21).
Results filed as inconclusive are left out. A call without a number means that no potency is given here. Activity calls are given as the source filed them. The call rests on the fitted dose curve.

test: p53 small molecule agonists, cell-based qHTS assay: qHTS cell viability counter screen (AID 1963581); conditions: p53RE-bla HCT-116 viability, ATP luminescence, 16 h; series mostly up to 66 µM; further: nearly all actives have a fitted effect of over 45% in size
Text: National Center for Advancing Translational Sciences [NCATS]
Division of Preclinical Innovation [DPI]
U.S. Environmental Protection Agency [EPA]
National Institutes of Environmental Health Sciences [NIEHS]
National Toxicology Program [NTP]
U.S. Food and Drug Administration [FDA]
p53, a tumor suppressor protein, is activated following cellular insult, including DNA damage and other cellular stresses. The activation of p53 regulates cell fate by inducing DNA repair, cell cycle arrest, apoptosis, or cellular senescence. The activation of p53, therefore, is a good indicator of DNA damage and other cellular stresses. The CellSensor p53RE-bla HCT-116 cell line (Invitrogen) contains a stably integrated beta-lactamase reporter gene under control of the p53 response elements. The activation of the reporter gene under culture conditions can be detected by fluorescence intensity. This cell line was used to screen the Tox21 compound library in a 1536-well plate format and to identify agonists that activate the p53 signaling pathway. The cytotoxicity of the Tox21 compound library against the p53 RE-bla HCT-116 cell line was tested in parallel by measuring the intra cellular ATP content in the same wells.
Tox21 Assay Protocol Summary:
The p53RE-bla cells were dispensed at 4,000 cells/5 ul/well in 1536-well black wall/clear bottom plates using a Multidrop dispenser. After the assay plates were incubated at a 37 C/5% CO2 incubator for 5 hours, 23 nL of compounds dissolved in DMSO, positive controls or DMSO only was transferred to the assay plate by a pin tool. The plates were incubated at 37 C for 16 hours. After 1 uL of LiveBLAzerTM B/G FRET substrate was added using a Flying Reagent Dispenser, the plates were incubated at room temperature for 2 hours, and fluorescence intensity was measured by an Envision plate reader. For cell viability readout that measures cytotoxicity, 4 ul/well of CellTiter-Glo reagent was added into the assay plates using a Flying Reagent Dispenser. After 30 min incubation at room temperature, the luminescence intensity in the plates was measured using a ViewLux plate reader.
Potency means the concentration at half of the fitted maximal effect.

| Compound | Potency | activity change, negative = cytotoxicity |
| --- | --- | --- |
| CNCc1ccccc1 | inactive | – |
| O=C(O)c1snc(Cl)c1Cl | inactive | – |
| CCCC(=O)OCOC(=O)C1=C(C)NC(C)=C(C(=O)OC)C1c1cccc(Cl)c1Cl (stereo not given) | inactive | – |
| C1=CCC(c2ccccc2)CC1 (stereo not given) | inactive | – |
| CCCCOC(=O)CC | inactive | – |
| Oc1cccc2cc3cccc(O)c3c(O)c12 | inactive | – |
| COc1cc(NS(=O)(=O)c2ccc(N)cc2)nc(OC)n1 | inactive | – |
| CC(C)=CCC/C(C)=C/CC/C(C)=C/CCC(=O)OC/C=C(\C)CCC=C(C)C | inactive | – |
| CCOC(=O)C1=NOC(c2ccccc2)(c2ccccc2)C1 | inactive | – |
| CCCCC(CC)COC(=O)c1ccccc1O (stereo not given) | inactive | – |
| Cc1cc(N)c(S(=O)(=O)O)cc1Cl | inactive | – |
| CCCCCc1ccco1 | inactive | – |
| CCCCCCCCCOC(=O)c1ccccc1C(=O)OCCCCCCCCC | inactive | – |
| O[C@@H](COc1cccc2ncccc12)CN1CCN(C2c3ccccc3[C@@H]3[C@H](c4ccccc42)C3(F)F)CC1 (stereo not given in full) | inactive | – |
| CCCCNc1ccc(C(=O)OCCN(C)C)cc1 | inactive | – |
| O=C(O)c1cccc(-c2noc(-c3ccccc3F)n2)c1 | 15.8 µM (active) | – |
| CC(C)CC(=O)C1C(=O)c2ccccc2C1=O | inactive | – |
| N[C@@H](CSCCCO)C(=O)O | – | -10.7% [at 13.5 µM] (inactive) |
| Cc1[nH]c(=O)c(C#N)cc1-c1ccc2nccn2c1 | inactive | – |
| Cc1ccc2c(Cl)cc(Cl)c(O)c2n1 | inactive | – |

| Compound | Potency | activity change, negative = cytotoxicity |
| --- | --- | --- |
| COC(=O)NN | inactive | – |
| COC(C)(C)CCCC(C)CC=O (stereo not given) | inactive | – |
| C/C=C\C/C=C/CCCCCCCCOC(C)=O | inactive | – |
| CCCS(=O)c1ccc2nc(NC(=O)OC)[nH]c2c1 (stereo not given) | inactive | – |
| Cc1nc2n(c(=O)c1CCN1CCC(c3noc4cc(F)ccc34)CC1)CCCC2 | inactive | – |
| CC(C)(O)CCc1ccccc1 | inactive | – |
| CCCCCCCCCCCCN1CCOCC1 | inactive | – |
| Brc1c2ccccc2cc2ccccc12 | inactive | – |
| CCCCOCCOC(=O)COc1cc(Cl)c(Cl)cc1Cl | inactive | – |
| C/C=C(\C)C#N | inactive | – |
| NC(=O)CC[C@@H](N)C(=O)O | inactive | – |
| CCOC(=O)O[C@H](C)OC(=O)c1ccc2c(c1)cc(C(=O)NC1CCN(C(C)C)CC1)n2Cc1cc(-c2ccc(Cl)s2)on1 | 38.1 µM (active) | – |
| COc1ccc(-c2cc(=O)c3c(O)cc(O[C@@H]4O[C@H](CO[C@@H]5O[C@@H](C)[C@H](O)[C@@H](O)[C@H]5O)[C@@H](O)[C@H](O)[C@H]4O)cc3o2)cc1O | inactive | – |
| CN1CCN(c2c(F)cc3c(=O)c(C(=O)O)cn4c3c2OCN4C)CC1 | – | 0.627% [at 13.5 µM] (inactive) |
| CC1COc2c(N3CCN(C)CC3)c(F)cc3c(=O)c(C(=O)O)cn1c23 (stereo not given) | inactive | – |
| CCN(CC)CC(=O)Nc1c(C)cccc1C(=O)OC | inactive | – |
| CC(=O)Oc1ccc(C(C)=O)cc1 | inactive | – |
| CC(C)[N+](C)(C)CC(O)COc1cccc2ccccc12 (stereo not given) | inactive | – |
| CC(C)(O)c1ccccc1CC[C@@H](SCC1(CC(=O)O)CC1)c1cccc(/C=C/c2ccc3ccc(Cl)cc3n2)c1 | inactive | – |
| O=C1c2ccccc2C(=O)N1CO | inactive | – |
